According to the supplement of paper PMC10849652:
The full data set covers some 8,800 targets. This sample favours those with a hit. About 0.5% of all pairs of compound and target were hits.

Columns and labels:
Assay in all cases: log2 fold change, soluble protein after heating vs DMSO (PISA); higher = thermal stabilisation; K562 lysate, 10 uM; active = over 0.2 and 3.5 SD of the protein, either way, in both replicates (recomputed)
[1] = compound: C=CC(=O)N1CCC[C@@H](n2nc(-c3ccc(Oc4ccccc4)cc3)c3c(N)ncnc32)C1 [ibrutinib]
How it was run: (§1)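 Following dounce homogenisation of K562 pellets in PBS pH 7.4 with 1 mM MgCl2, crude extract at 1 mg/mL protein was incubated for 30 min with 10 μM compound. Aliquots were then heated for 3 min over 48°C-58°C and pooled, NP-40 was added to 0.5% at 4°C, and soluble protein was recovered as the supernatant at 21,000xg for 90 min. Channel-sum-equalised TMTpro 16plex LC-MS/MS quantified this protein. Each value, from duplicates, is a log-two fold change in thermal stability relative to solvent controls.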

[2] = compound: CC(=O)c1cnc2ccc(-c3cc(Cl)c(O)c(Cl)c3)nc2c1N[C@H]1CC[C@H](CN(C)C)CC1
How it was run: as §1

[3] = compound: CC(C)(C)Cn1c(N)nc2ccc(-c3[nH]c(C(C)(C)C)nc3-c3ccc(F)cc3)nc21 [ralimetinib]
How it was run: as §1

[4] = compound: CC(C)(O)CC(=O)NCCn1ccc2ncnc(Nc3ccc(Oc4cccc(C(F)(F)F)c4)c(Cl)c3)c21
How it was run: as §1

[5] = compound: CC(C)C1=C2N=C(C=C(N2N=C1)NCC3=CC=CC=C3)NCCCCCCN
How it was run: as §1

[6] = compound: CC1=C(C(CC(=O)N1)C2=CC=C(C=C2)C(F)(F)F)C(=O)NC3=C(C=C4C(=C3)C=NN4)F
How it was run: as §1

[7] = compound: CC1=C(C2=C(C=C1)C(=O)C3=CC=CC=C3N2CCCN)C
How it was run: as §1

[8] = compound: CC1=C(C=C(C=C1)NC(=O)C2=CC(=CC=C2)C(C)(C)C#N)NC3=CC4=C(C=C3)N=CN(C4=O)C
How it was run: as §1

[9] = compound: CC1=C(C=C(C=C1)NC(=O)C2=CC(=CC=C2)N(C)C)NC(=O)C3=CC=C(C=C3)O
How it was run: as §1

[10] = compound: CC1=CC=C(C=C1)SC2=C3C=C(SC3=CN=C2)C(=O)N
How it was run: as §1

Measured: log2 fold change

GAPDH (UniProt P04406)
inactive: [1] 0.037 | [2] 0.021 | [3] -0.006 | [4] 0.02 | [5] 0.008 | [6] -0.01 | [7] -0.008 | [8] -0.037 | [9] -0.014 | [10] 0.009

FASTKD5 (UniProt Q7L8L6)
inactive: [1] -0.134 | [2] 0.056 | [3] 0.073 | [4] 0.007 | [5] -0.027 | [6] 0.032 | [7] 0.006 | [8] 0.021 | [9] 0.008 | [10] -0.053

DTYMK (UniProt P23919)
inactive: [1] 0.027 | [2] -0.018 | [3] 0.049 | [4] -0.015 | [5] 0.023 | [6] -0.035 | [7] -0.005 | [8] -0.017 | [9] 0.038 | [10] -0.002

GABPB1 (UniProt Q06547)
inactive: [1] -0.106 | [2] -0.012 | [3] 0.021 | [4] 0.014 | [5] 0 | [6] 0.013 | [7] -0.026 | [8] 0.003 | [9] 0.071 | [10] 0.024

EDC4 (UniProt Q6P2E9)
inactive: [1] -0.001 | [2] 0.001 | [3] 0.028 | [4] -0.009 | [5] -0.011 | [6] 0.004 | [7] -0.006 | [8] 0.006 | [9] 0 | [10] -0.019

ELAVL1 isoform 2 (UniProt Q15717)
inactive: [1] 0.042 | [2] -0.034 | [3] -0.016 | [4] 0.039 | [5] -0.009 | [6] -0.02 | [7] -0.026 | [8] -0.042 | [9] 0.028 | [10] 0.007

ESPL1 (UniProt Q14674)
active: [10] -0.371
inactive: [1] -0.076 | [2] -0.335 | [3] 0.002 | [4] 0.01 | [5] 0.04 | [6] -0.005 | [7] -0.036 | [8] -0.04 | [9] 0.076

FBLL1 (UniProt A6NHQ2)
inactive: [1] -0.042 | [2] -0.031 | [3] 0.029 | [4] -0.056 | [5] -0.014 | [6] 0.001 | [7] -0.121 | [8] 0.006 | [9] 0.049 | [10] -0.018

FTSJ3 (UniProt Q8IY81)
Sequence of UniProt Q8IY81 (Q8IY81 whole entry, looked up): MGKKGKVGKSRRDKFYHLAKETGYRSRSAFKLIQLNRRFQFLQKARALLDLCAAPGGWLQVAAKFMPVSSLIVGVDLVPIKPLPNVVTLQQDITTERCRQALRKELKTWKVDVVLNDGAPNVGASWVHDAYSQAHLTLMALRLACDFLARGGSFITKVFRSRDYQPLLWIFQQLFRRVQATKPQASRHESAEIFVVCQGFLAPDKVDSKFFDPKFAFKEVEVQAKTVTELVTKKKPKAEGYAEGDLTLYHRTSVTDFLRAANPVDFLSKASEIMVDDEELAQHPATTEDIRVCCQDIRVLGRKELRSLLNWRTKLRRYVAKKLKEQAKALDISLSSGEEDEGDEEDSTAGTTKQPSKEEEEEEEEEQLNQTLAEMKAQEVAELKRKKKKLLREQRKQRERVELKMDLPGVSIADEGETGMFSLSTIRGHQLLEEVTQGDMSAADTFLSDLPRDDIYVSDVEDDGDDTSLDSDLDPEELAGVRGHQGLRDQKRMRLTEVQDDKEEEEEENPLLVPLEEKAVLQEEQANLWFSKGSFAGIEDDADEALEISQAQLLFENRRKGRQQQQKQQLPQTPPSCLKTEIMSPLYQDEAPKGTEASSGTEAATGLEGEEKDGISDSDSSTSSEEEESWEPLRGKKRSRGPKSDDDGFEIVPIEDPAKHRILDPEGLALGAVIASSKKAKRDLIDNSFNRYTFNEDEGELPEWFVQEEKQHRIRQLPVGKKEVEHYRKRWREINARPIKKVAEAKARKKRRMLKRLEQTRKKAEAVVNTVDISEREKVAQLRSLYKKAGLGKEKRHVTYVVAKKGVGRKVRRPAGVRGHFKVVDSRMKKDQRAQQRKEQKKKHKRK
inactive: [1] 0.05 | [2] 0.005 | [3] 0.026 | [4] -0.033 | [5] 0.086 | [6] 0.016 | [7] -0.037 | [8] -0.01 | [9] 0.002 | [10] 0.04

EEFSEC (UniProt P57772)
Sequence of UniProt P57772 (P57772 whole entry, looked up): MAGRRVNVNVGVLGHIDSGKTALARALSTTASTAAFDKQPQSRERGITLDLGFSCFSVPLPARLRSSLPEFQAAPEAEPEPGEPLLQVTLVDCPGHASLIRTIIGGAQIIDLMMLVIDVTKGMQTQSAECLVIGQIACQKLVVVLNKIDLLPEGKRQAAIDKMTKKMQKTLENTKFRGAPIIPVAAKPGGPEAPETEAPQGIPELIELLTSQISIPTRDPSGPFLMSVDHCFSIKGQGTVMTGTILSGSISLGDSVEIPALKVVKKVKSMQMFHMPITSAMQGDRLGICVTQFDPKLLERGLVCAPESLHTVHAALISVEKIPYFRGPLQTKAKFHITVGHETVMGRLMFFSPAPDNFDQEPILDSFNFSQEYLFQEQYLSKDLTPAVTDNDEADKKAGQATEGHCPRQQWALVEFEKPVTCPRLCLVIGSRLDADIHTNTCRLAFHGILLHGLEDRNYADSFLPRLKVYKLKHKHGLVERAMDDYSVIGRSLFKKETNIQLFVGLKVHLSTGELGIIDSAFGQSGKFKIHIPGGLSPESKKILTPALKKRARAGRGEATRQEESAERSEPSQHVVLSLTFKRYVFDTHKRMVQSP
inactive: [1] 0.031 | [2] -0.03 | [3] 0.019 | [4] -0.013 | [5] -0.025 | [6] -0.011 | [7] 0.005 | [8] 0.011 | [9] 0.039 | [10] 0.006

GEMIN2 (UniProt O14893)
inactive: [1] -0.044 | [2] 0.016 | [3] 0 | [4] -0.11 | [5] 0.033 | [6] -0.014 | [7] -0.025 | [8] -0.045 | [9] 0.006 | [10] 0.026

DSTN (UniProt P60981)
Sequence of UniProt P60981 (P60981 whole entry, looked up): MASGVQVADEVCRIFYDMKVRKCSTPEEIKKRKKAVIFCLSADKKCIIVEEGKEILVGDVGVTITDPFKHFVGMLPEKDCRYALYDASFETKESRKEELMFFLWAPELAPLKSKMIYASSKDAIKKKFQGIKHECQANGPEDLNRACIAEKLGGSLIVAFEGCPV
inactive: [1] -0.011 | [2] -0.013 | [3] -0.004 | [4] 0.038 | [5] -0.006 | [6] -0.001 | [7] 0.045 | [8] -0.005 | [9] -0.012 | [10] -0.003

ESRRA (UniProt P11474)
Sequence of UniProt P11474 (P11474 whole entry, looked up): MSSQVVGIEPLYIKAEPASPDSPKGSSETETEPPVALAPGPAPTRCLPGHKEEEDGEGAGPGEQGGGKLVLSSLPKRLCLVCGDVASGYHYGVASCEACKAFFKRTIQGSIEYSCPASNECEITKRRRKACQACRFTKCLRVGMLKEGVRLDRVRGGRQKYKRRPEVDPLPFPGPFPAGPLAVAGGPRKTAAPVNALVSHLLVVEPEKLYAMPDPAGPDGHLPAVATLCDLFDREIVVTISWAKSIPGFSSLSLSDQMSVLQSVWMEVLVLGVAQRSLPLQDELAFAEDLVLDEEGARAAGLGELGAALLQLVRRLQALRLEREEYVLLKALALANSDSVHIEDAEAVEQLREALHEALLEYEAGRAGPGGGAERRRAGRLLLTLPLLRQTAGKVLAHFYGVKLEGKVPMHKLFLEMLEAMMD
active: [1] -0.408
inactive: [2] 0.045 | [3] 0.043 | [4] -0.023 | [5] 0 | [6] -0.007 | [7] -0.075 | [8] 0.067 | [9] -0.009 | [10] 0.089

FIG4 (UniProt Q92562)
inactive: [1] 0.14 | [2] -0.07 | [3] -0.01 | [4] -0.115 | [5] -0.012 | [6] -0.248 | [7] 0.029 | [8] -0.093 | [9] -0.085 | [10] 0.012

EIF1 (UniProt P41567)
Sequence of UniProt P41567 (P41567 whole entry, looked up): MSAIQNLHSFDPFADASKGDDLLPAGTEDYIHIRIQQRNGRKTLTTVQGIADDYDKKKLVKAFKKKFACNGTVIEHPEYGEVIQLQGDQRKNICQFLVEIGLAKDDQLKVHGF
inactive: [1] 0.026 | [2] 0.015 | [3] -0.016 | [4] 0.011 | [5] 0 | [6] -0.114 | [7] 0.059 | [8] 0.045 | [9] -0.043 | [10] -0.037

FOXJ3 (UniProt Q9UPW0)
inactive: [1] -0.003 | [2] 0.002 | [3] -0.021 | [4] -0.08 | [5] 0.047 | [6] -0.026 | [7] -0.022 | [8] 0.071 | [9] 0.025 | [10] 0.006

GIPC3 (UniProt Q8TF64)
inactive: [1] -0.021 | [2] -0.078 | [3] -0.019 | [4] -0.011 | [5] 0.022 | [6] 0.282 | [7] -0.019 | [8] 0.185 | [9] -0.033 | [10] -0.13

GALNT2 (UniProt Q10471)
inactive: [1] -0.004 | [2] 0 | [3] 0.006 | [4] 0.022 | [5] -0.005 | [6] 0.015 | [7] 0.031 | [8] -0.041 | [9] -0.012 | [10] -0.016

DSN1 (UniProt Q9H410)
inactive: [1] -0.004 | [2] -0.023 | [3] 0.011 | [4] 0.001 | [5] -0.015 | [6] 0.024 | [7] -0.018 | [8] 0.017 | [9] 0.025 | [10] -0.011

EPN2 (UniProt O95208)
inactive: [1] -0.01 | [2] -0.016 | [3] 0.075 | [4] -0.004 | [5] -0.058 | [6] 0.009 | [7] -0.024 | [8] 0.001 | [9] 0.017 | [10] -0.009

FAM120B (UniProt Q96EK7)
inactive: [1] 0.023 | [2] -0.003 | [3] 0.035 | [4] -0.013 | [5] 0.031 | [6] -0.028 | [7] 0.002 | [8] 0.008 | [9] 0.041 | [10] 0.012

EBP (UniProt Q15125)
inactive: [1] -0.023 | [2] 0.002 | [3] 0.004 | [4] -0.022 | [5] 0.02 | [6] 0.01 | [7] -0.025 | [8] -0.016 | [9] -0.152 | [10] 0.005

EXOC2 (UniProt Q96KP1)
Sequence of UniProt Q96KP1 (Q96KP1 whole entry, looked up): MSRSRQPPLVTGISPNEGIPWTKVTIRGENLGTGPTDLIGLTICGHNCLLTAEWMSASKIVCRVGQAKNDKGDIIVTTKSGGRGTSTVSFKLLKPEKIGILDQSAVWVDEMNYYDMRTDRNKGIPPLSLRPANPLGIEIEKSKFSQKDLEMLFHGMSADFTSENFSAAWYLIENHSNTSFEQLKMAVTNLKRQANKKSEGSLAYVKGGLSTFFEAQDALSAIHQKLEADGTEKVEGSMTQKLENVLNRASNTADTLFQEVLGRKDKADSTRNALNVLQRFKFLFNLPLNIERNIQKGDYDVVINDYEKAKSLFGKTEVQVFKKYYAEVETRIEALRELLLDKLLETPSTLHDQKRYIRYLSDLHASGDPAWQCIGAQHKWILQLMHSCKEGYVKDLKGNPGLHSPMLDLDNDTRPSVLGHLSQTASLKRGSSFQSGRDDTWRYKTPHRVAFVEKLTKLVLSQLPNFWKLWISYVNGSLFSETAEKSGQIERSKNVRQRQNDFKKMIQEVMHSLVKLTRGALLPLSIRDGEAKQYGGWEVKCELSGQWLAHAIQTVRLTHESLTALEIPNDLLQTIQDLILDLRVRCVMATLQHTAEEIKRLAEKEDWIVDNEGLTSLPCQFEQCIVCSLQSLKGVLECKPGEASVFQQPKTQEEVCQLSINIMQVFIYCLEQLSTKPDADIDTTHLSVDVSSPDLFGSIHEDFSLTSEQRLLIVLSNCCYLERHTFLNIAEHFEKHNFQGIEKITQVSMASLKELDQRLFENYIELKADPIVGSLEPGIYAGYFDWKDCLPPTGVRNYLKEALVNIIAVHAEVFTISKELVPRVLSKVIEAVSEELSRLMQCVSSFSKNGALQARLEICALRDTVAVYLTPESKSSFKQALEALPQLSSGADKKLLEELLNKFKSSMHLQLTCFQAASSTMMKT
inactive: [1] 0.014 | [2] 0.003 | [3] 0.049 | [4] -0.027 | [5] -0.022 | [6] 0.01 | [7] -0.019 | [8] 0.016 | [9] 0.032 | [10] 0.004

EXOC4 (UniProt Q96A65)
Sequence of UniProt Q96A65 (Q96A65 whole entry, looked up): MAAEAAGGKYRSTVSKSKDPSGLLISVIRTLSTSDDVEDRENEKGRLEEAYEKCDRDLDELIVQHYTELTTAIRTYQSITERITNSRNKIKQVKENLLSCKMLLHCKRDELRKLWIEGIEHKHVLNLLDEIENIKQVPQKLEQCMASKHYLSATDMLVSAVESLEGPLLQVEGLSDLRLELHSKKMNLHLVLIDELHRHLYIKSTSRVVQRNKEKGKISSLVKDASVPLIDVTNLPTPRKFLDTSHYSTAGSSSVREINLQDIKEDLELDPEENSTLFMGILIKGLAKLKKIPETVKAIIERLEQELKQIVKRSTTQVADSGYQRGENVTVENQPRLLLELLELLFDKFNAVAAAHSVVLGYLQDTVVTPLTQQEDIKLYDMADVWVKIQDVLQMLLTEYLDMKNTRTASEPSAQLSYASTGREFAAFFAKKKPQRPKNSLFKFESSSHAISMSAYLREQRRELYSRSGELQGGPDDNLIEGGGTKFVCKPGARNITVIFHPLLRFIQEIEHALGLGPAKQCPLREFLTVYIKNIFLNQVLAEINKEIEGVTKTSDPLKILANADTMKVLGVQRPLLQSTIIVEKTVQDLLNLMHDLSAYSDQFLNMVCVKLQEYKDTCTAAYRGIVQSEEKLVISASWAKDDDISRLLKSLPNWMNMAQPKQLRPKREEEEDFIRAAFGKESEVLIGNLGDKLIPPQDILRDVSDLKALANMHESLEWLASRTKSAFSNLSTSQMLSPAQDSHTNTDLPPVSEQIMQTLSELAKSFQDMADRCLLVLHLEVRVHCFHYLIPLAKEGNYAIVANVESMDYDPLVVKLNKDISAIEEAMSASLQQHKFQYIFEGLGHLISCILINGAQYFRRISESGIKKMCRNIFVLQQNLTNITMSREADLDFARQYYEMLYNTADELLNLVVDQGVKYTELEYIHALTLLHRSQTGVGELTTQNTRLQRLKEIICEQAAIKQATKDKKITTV
inactive: [1] -0.004 | [2] -0.011 | [3] 0.014 | [4] -0.031 | [5] -0.003 | [6] -0.013 | [7] 0.022 | [8] -0.031 | [9] 0.02 | [10] 0.002

GEMIN5 (UniProt Q8TEQ6)
inactive: [1] 0.012 | [2] -0.01 | [3] 0.03 | [4] -0.001 | [5] 0.016 | [6] -0.02 | [7] -0.026 | [8] 0.005 | [9] 0.014 | [10] 0.007

FAM114A2 (UniProt Q9NRY5)
Sequence of UniProt Q9NRY5 (Q9NRY5 whole entry, looked up): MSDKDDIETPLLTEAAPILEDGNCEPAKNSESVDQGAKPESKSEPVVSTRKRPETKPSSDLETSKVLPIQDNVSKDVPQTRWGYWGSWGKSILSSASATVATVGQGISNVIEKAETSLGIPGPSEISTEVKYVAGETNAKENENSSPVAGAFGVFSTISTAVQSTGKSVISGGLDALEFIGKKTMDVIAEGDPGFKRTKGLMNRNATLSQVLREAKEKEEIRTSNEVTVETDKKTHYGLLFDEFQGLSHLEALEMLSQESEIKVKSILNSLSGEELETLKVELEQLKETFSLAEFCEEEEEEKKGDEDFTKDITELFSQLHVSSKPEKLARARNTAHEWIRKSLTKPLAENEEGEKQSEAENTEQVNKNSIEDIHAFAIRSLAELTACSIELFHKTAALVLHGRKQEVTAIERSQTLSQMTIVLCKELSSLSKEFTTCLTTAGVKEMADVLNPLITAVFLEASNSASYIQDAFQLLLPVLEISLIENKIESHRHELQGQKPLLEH
inactive: [1] -0.016 | [2] -0.061 | [3] -0.036 | [4] -0.11 | [5] 0.057 | [6] 0.171 | [7] 0.06 | [8] -0.069 | [9] 0.005 | [10] 0.012

GGA2 (UniProt Q9UJY4)
inactive: [1] -0.007 | [2] 0 | [3] 0.026 | [4] -0.01 | [5] -0.062 | [6] 0.099 | [7] 0.01 | [8] -0.024 | [9] 0.031 | [10] -0.021

FXR2 (UniProt P51116)
inactive: [1] 0.027 | [2] -0.008 | [3] 0.028 | [4] 0.004 | [5] 0.026 | [6] 0.024 | [7] 0.004 | [8] -0.005 | [9] -0.018 | [10] 0.011

GCDH (UniProt Q92947)
Sequence of UniProt Q92947 (Q92947 whole entry, looked up): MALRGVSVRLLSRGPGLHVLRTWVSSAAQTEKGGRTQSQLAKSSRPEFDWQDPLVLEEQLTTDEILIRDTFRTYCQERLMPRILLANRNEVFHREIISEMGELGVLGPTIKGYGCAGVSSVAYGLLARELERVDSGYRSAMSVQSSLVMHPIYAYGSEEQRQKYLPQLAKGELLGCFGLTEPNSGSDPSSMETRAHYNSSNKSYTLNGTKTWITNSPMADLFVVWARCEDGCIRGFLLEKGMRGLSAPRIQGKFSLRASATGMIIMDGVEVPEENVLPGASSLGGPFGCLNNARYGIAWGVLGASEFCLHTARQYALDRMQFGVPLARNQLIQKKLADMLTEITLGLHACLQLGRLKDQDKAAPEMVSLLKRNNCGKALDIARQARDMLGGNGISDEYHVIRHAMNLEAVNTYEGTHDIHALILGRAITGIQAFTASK
inactive: [1] -0.046 | [2] 0.028 | [3] -0.04 | [4] 0.014 | [5] -0.051 | [6] 0.069 | [7] -0.019 | [8] 0.086 | [9] -0.017 | [10] -0.03

EIF3I (UniProt Q13347)
inactive: [1] 0.018 | [2] -0.019 | [3] 0.035 | [4] 0.046 | [5] 0.032 | [6] 0.003 | [7] 0.013 | [8] 0.009 | [9] 0.056 | [10] 0.022
